FLuc counter: counter-screen for miR-21 project: firefly luciferase inhibitors or activators. hit rate 6.9% among 360,000. purified FLuc, Km substrates, luminescence inhibition. Potency, µM (doses to about 57.5 µM), for inactives: at the top dose activity change, negative = inhibition, hits mostly inhibitors. AID 588342. P08659;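 note: plate controls were vehicle for no effect and reference inhibitor for full effect; nearly all actives have a fitted effect of over 55% in size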
Target sequence (P08659 whole entry, looked up): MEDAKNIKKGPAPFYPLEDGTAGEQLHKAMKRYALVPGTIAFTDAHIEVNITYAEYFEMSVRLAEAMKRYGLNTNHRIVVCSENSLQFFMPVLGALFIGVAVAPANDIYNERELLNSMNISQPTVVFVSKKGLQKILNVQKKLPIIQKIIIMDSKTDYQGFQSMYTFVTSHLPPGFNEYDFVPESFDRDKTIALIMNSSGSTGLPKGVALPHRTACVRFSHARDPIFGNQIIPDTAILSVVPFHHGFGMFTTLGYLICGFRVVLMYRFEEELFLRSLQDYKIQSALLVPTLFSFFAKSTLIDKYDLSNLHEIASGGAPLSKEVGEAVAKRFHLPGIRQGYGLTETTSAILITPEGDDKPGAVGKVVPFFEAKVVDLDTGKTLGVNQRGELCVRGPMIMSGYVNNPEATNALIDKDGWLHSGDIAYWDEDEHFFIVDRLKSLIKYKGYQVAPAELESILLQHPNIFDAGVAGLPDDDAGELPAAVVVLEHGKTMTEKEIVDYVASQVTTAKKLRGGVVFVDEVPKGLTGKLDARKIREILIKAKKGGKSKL
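Purified P. pyralis luciferase (10nM final) with 10uM D-luciferin and 10uM ATP (Km levels) in 50mM Tris acetate pH 7.5, 10mM Mg acetate, 0.01% Tween-20, 0.05% BSA; qHTS 6-point titration, ~60 µM downward; luminescence read.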
Rab9 promoter act: Rab9 promoter activation; Huh7 Rab9 promoter-luciferase reporter, luminescence, 24 h; Potency, µM (top dose mostly 9.22 µM), for inactives: at the highest dose activation, negative = inhibition, actives largely listed as activators; hit rate 2.8% among 320,000; AID 485297; note: % of control where 0% means no effect; nearly all actives have a fitted effect of over 60% in size
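Luminescence from Amplite-detected luciferase (10 minutes, ambient) reports Rab9 promoter activation. Before that, stable Rab9-luciferase Huh7 cells (1500/well, reduced-serum OP-MEM I plus 10% FBS) were exposed to compound for 24 hours at 37C.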
SMN2 splice enh: SMN2 splice variant enhancement | HEK293 SMN2-luciferase splicing reporter, luminescence, 30-36 h | Potency, µM (series often up to 46.1 µM), for inactives: top-dose activity change, positive = activation, hits mostly activators | hit rate 2.8% among 210,000; note: % of control where 0% means no effect; nearly all actives have a fitted effect of over 55% in size
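HEK293 cells carry an SMN2 […]–luciferase reporter in which exon 7 inclusion puts luciferase in frame. Cells were plated 10-12 h before compound addition, then incubated 30-36 h at 37C. ONE-Glo luminescence was read; sodium butyrate at 4.5 mM final served as control.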
ELG1 repair inh: inhibitors of ELG1-dependent DNA repair in HEK293T cells; HEK293T ELG1-luciferase reporter, luminescence, 16 h; DNA damage induced by 5-fluorouridine; hit rate 2.3% among 330,000; Potency, µM (titrated, usually from 46.1 µM), inactives show at the top dose activity change, negative = inhibition, actives largely listed as inhibitors; note: % is set by controls: 0 for no effect and ±100 for the full control effect; nearly all actives have a fitted effect of over 55% in size
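Quantitative HTS, concentration-response format. 2,000 cells/well co-treated with 5-fluorouridine and compound, 16 hr in 5% CO2 at 37 °C; ONE-Glo luminescence read after 30 min.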
ELG1 genotox: genotoxicity induction in ELG1-luciferase HEK293T cells; hit rate 1.3% among 330,000; HEK293T ELG1-luciferase reporter, luminescence, 16 h; Potency, µM (highest dose often 46 µM), without a hit: at the top dose activity change, positive = activation, most hits filed as activators; note: % of control where 0% means no effect; nearly all actives have a fitted effect of over 60% in size
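Luminescence read-out: rising ELG1-luciferase signal, reflecting elevated ELG1 protein under genetic stress, flags genotoxic compounds. Cells were treated for 16 hr at 37 °C before ONE-Glo detection.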
NPC1 promoter act: activators of NPC1 promoter | Huh7 NPC1 promoter luciferase reporter, 24 h | Potency, µM (titrated, usually from 9.22 µM), inactives show top-dose activation, actives largely listed as activators | hit rate 2.4% among 320,000 | AID 485313; note: % of control where 0% means no effect; nearly all actives have a fitted effect of over 60% in size
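Compounds in DMSO were transferred onto Huh7 NPC1-luciferase reporter cells pre-incubated 2 h; after 24 h at 37 °C, Amplite reagent was dispensed and luminescence recorded 10 min later.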
* marks the source's active call; other numbers are inactive results; ? = inconclusive; . = not tested or not shown; [ ] = remark or other dose. An excerpt weighted towards active compounds, which were near 9.2% of everything screened. Calls come from the whole dose curve; as a rule, active = well fitted curve in the direction sought with a large enough effect; inconclusive = small, poorly fitted or top-dose-only effect, or another doubt; inactive = no such curve, though single readings can be large; an effect the other way counts as inactive or inconclusive. Potency is the fitted concentration of half-maximal effect.

SMILES	FLuc counter	Rab9 promoter act	SMN2 splice enh	ELG1 repair inh	ELG1 genotox	NPC1 promoter act
CCOC(=O)c1sc(=NC(=O)c2cccc(Br)c2)n(C)c1C	-19.6%	4.47µM*	.	?	?	?
COc1c(C)cc(Br)cc1C(=O)Nc1ccc(-c2nc3ncccc3o2)cc1	-2.5%	.	6.8%	.	.	.
Cc1cccc(C(=O)O/N=C/c2c(Cl)n(C)c3ccccc23)c1	?	1.3%	5.4%	2.4%	-1.0%	-0.8%
Cc1cc(=O)n2[nH]c(CCC(=O)O)nc2n1	5.3%	-1.0%	.	2.8%	-0.3%	1.3%
COc1ccc2oc(C)c(C(=O)c3ccc(C)cc3)c2c1	16.9µM*	4.4%	.	27.5%	-0.3%	9.7%
COc1ccc(C(=O)/C=C/N(C)C)cc1	-19.9%	13.8%	24.7%	?	11.5%	4.8%
CCc1ccc2nc(NC(=O)C3CSC4(C)CCC(=O)N34)sc2c1 (centres undefined)	12µM*	9.3%	.	?	?	15.3%
CCOc1ccc(NC(=O)C2CCC(CNc3c(N4CCC(C)CC4)c(=O)c3=O)CC2)cc1 (centres undefined)	-7.4%	1.6%	.	?	-0.1%	-3.9%
COc1ccc(S(=O)(=O)CCC(=O)Nc2cccc(OC)c2)cc1	-1.3%	-3.7%	-7.2%	1.8%	-1.2%	-7.0%
CN(C)S(=O)(=O)Oc1cc(Cl)ccc1C(=O)Nc1ccc(F)cc1F	2.9%	0.3%	-2.9%	?	2.0%	-4.1%
CC(=O)N(Cc1cc2ccccc2[nH]c1=O)c1ccc(C)cc1	-4.5%	-0.4%	.	-0.5%	1.0%	-4.5%
COc1ccc(C(C)=O)cc1CC(=O)Nc1ccccc1-c1ccccc1	-0.1%	-1.8%	.	11.6µM*	-2.4%	-1.6%
NS(=O)(=O)c1ccc(NC(=O)CSc2nnc(NC3CC3)s2)cc1	-1.4%	1.3%	.	?	-0.8%	-3.2%
O=S(=O)(c1ccccc1)N1CCC2(CCN(Cc3nccs3)CC2)CC1	.	.	-13.2%	.	.	.
Cc1nn(Cc2ccc(Cl)cc2)c(C)c1NC(=O)c1noc2c1CCCCC2	2.6%	-5.8%	-26.3%	23.1µM*	-8.1%	-3.4%
COc1ccc(-c2nc(Cn3c(SCc4ccc(C)cc4)nc4ccncc43)c(C)o2)cc1OC	1.69µM*	?	16.3%	13µM*	-0.4%	14.4%
C/C(=N/NC(=O)c1ccccn1)c1c[nH]c2ccccc12	5.36µM*	3.55µM*	.	?	10.3µM*	2.24µM*
COC(=O)C(C)N1C(=O)S/C(=C/c2cc(C)n(C(C)C)c2C)C1=O (centres undefined)	13.5µM*	3.16µM*	14.4%	?	?	0.5%
CCN(CC)c1ccc2cc(-c3nc(-c4cccs4)no3)c(=O)oc2c1	3.79µM*	.	.	.	.	.
CCn1c(C(=O)N2CCCC(C(=O)NCCc3ccc(C)cc3)C2)cc2sccc21 (centres undefined)	-1.1%	5.4%	-27.7%	18.4µM*	-11.8%	-1.8%
COc1ccc(-c2nnn(CC(=O)N(CCCN3CCOCC3)C(C(=O)NC3CCCC3)c3ccco3)n2)cc1 (centres undefined)	0.4%	-2.6%	.	1.4%	2.9%	-3.8%
O=C(NCC(c1ccccc1)c1ccccc1)c1nn(-c2ccccc2Cl)nc1CO	-1.8%	.	-78.3%	.	.	.
C[C@@H]1C[C@H](O)c2cc(Cl)ccc2N1	-1.7%	1.5%	9.5%	-15.3%	1.0%	-1.8%
O=S(=O)(CCSc1nc2ccccc2o1)c1nc2ccccc2s1	-0.3%	-7.6%	17.8µM*	?	-2.2%	-0.7%
CC(C)c1ccc(S(=O)(=O)c2cnc(SCC(=O)Nc3ccc4c(c3)OCCO4)[nH]c2=O)cc1	10.7µM*	.	3.7%	.	.	.
SMILES	FLuc counter	Rab9 promoter act	SMN2 splice enh	ELG1 repair inh	ELG1 genotox	NPC1 promoter act
N/C(=N\OC(=O)CCCN1C(=O)c2ccccc2C1=O)c1ccccn1	-5.5%	?	8.8%	4.6%	0.2%	-0.5%
COCCCNC(=O)c1cc2c(-c3cccc(OC)c3)nn(C)c2s1	-9.5%	3.4%	-7.4%	11.6µM*	-1.4%	-1.6%
Clc1ccc(CNc2ccccn2)cc1	?	28.7%	.	?	10.8%	7.6%
Cc1nnc2ccc(-c3ccc(NS(=O)(=O)c4ccccc4[N+](=O)[O-])cc3)nn12	4.0%	-9.2%	.	?	?	-7.5%
Cc1c(Cl)cccc1Nc1nc(NCCO)c2ccccc2n1	15.1µM*	-4.0%	.	6.2%	-2.8%	3.9%
O=C(CCn1nc(-c2ccc(Cl)cc2)ccc1=O)N1CCN(c2ccc(F)cc2)CC1	-0.6%	-8.0%	.	-14.0%	-11.5%	-1.7%
CN(C(=O)c1ccc(NC(=O)c2ccco2)cc1)c1ccccc1	16.9µM*	?	.	?	?	?
Cc1cccc(CC(=O)Nc2ccc3nc(N4CCC(C)CC4)cc(C)c3c2)c1	3.3%	.	-26.2%	.	.	.
O=C(Nc1ccc(OCC(=O)N2CCOCC2)cc1)c1ccccc1F	4.78µM*	27.2%	.	?	19.7%	22.0%
Cc1ccc(-n2ncc3c(NC4CCCC4)ncnc32)cc1	0.379µM*	.	.	.	.	.
Cc1ccc(CNC(=O)CCS(=O)(=O)c2ccc3c(c2)NC(=O)CS3)cc1	1.0%	-0.4%	.	3.1%	-1.9%	-0.6%
CCSc1nnc(NC(=O)CSc2nnc(-c3c[nH]c4ccccc34)n2C)s1	-13.1%	-0.2%	6.3%	-0.1%	0.0%	1.5%
Cn1cc(C(=O)c2ccc(Cl)cc2Cl)cc1C(=O)N/N=C(\N)COc1ccccc1	-0.5%[2.3 µM]	2.5%	-7.0%	-27.6%	-11.8%	-4.7%
COC(=O)COc1cccc(NC(=O)c2ccc(C)cc2)c1	12µM*	-1.0%	-3.4%	-4.4%	3.1%	-7.0%
O=C(NCC1CCCO1)c1ccc(-c2ccccc2Cl)o1 (centres undefined)	16.9µM*	2.82µM*	.	?	?	3.55µM*
C#CCn1cc(/C=N/Nc2nc3ccccc3[nH]2)c2ccccc21	19µM*	4.3%	?	?	12.1%	-1.6%

High-throughput results from PubChem BioAssay.
